Values without a mark were called inactive. Inconclusive results are not listed. Activity calls are given as the source filed them. Unless noted, calls follow the shape of the dose curve; as a rule, active = well fitted curve in the direction sought with a large enough effect in the repeat runs; inconclusive = weak or mixed curves; inactive = no such curve, though single readings can be large; an effect the other way counts as inactive or inconclusive.

Assay [1] in a line: A CellTox Green Cytotoxicity Assay to monitor cytotoxicity in HepG2 cells - 8 hour (AID 1224890). Also: nearly all actives have a fitted effect of over 45% in size. A digest of the protocol: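 Fluorescent DNA-binding dye, 600 HepG2 cells/well, 5 h preincubation then compound in DMSO; same plates read at 0–40 h, 37 C.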
A short description of assay [2]: qHTS assay to identify small molecule antagonists of the estrogen receptor alpha (ER-alpha) signaling pathway using the BG1 cell line in the presence of 0.1 nM 17-beta-estradiol - cell viability counter screen (AID 1259241). Also: nearly all actives have a fitted effect of over 40% in size. A digest of the protocol: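 VM7Luc4E2 cells (endogenous full-length ER-alpha, 4xERE-luciferase), cultured 5 days in charcoal-stripped serum, exposed to compounds with 0.1 nM 17beta-estradiol (final) for 22 hr at 37C. Viability read in same wells as live-cell protease fluorescence after 30 min.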
(In qHTS, concentration-response curves come from the screen itself.)

The nature of assay [3]: qHTS assay to identify small molecule phospholipidosis (PLD) inducers (AID 1259344; active = well fitted curve in the direction sought with a large enough effect; an effect the other way counts as inactive or inconclusive). The method, boiled down:
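After 4 h attachment on collagen I, HepG2 cells were dosed with compound alongside LipidTOX Red, kept 24 h at 37 C, fixed, and imaged for lamellar phospholipid pits.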

Assay [4] is described as follows: qHTS assay to identify small molecule HDAC inhibitors (AID 1259364).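 Also: wild-type HCT-116 cells with endogenous class I/II HDAC activity; top concentration of the series differs between compounds; nearly all actives have a fitted effect of over 45% in size.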 A digest of the protocol:
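After a 2 hr compound incubation (37C, 5% CO2), HCT-116 cells seeded at 1,500/well the day before received HDAC-Glo reagent; signal read as luminescence after 30 min at room temperature.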

Assay [5] in a line: qHTS assay to identify small molecule HDAC inhibitors - cell viability counter screen (AID 1259365). Also: series mostly up to about 92 µM; nearly all actives have a fitted effect of over 50% in size. The method, boiled down:
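Wild-type HCT-116 cells, 1,500/well, cultured overnight, then compound-treated 2 h at 37 C. Viability measured as ATP luminescence with CellTiter-Glo after 30 min at room temperature.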

The nature of assay [6]: qHTS assay to identify small molecule agonists of the sonic hedgehog signaling (Shh) pathway - cell viability counter screen (AID 1259366). Also: nearly all actives have a fitted effect of over 50% in size. The method, boiled down:
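NIH/3T3-derived Gli1-Luc reporter cells, 2,000 per well, received compound after 4 h and were treated about 23 h at 37C. Viability measured in the same wells by CellTiter-Fluor fluorescence after 1 h.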

Assay [7] in a line: qHTS assay to identify small molecule antagonists of the sonic hedgehog signaling (Shh) pathway - cell viability counter screen (AID 1259367). Also: nearly all actives have a fitted effect of over 55% in size. The method, boiled down: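 Conditioned medium drove Shh signaling in 3T3 Gli1-Luc cells exposed to compounds at 37C and 5% CO2. Viability was determined from CellTiter-Fluor fluorescence, with reagent incubated 1 hr after 23 hr of treatment.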

A short description of assay [8]: qHTS assay to identify small molecule agonists of the sonic hedgehog signaling (Shh) pathway (AID 1259368; calls by dose curve;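 also: NIH/3T3-derived 3T3Gli1-Luc cells carrying a stable Gli1-driven firefly luciferase reporter; series mostly up to about 92 µM; nearly all actives have a fitted effect of over 15% in size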). The method, boiled down: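 Stable NIH/3T3 Gli1-Luc reporter clone; 24 hr cpd exposure after a 4 hr settling period; luminescence endpoint.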
Assay [9] is described as follows: qHTS assay to identify small molecule antagonists of the sonic hedgehog signaling (Shh) pathway (AID 1259369; calls by dose curve; also: nearly all actives have a fitted effect of over 45% in size; also: potency is read from the fitted curve at half-maximal effect). A digest of the protocol: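 Gli1 transcriptional reporter (firefly Luc) in NIH/3T3 background, conditioned-medium activated. 24hr exposure, luminescence endpoint.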
In assay [10] the target is Estrogen receptor beta (Homo sapiens) (UniProt Q92731). The assay can be described thus: qHTS assay to identify small molecule agonists of the estrogen receptor beta (ER-beta) signaling pathway (AID 1259377; active = well fitted activation curve with a large enough effect in the signal ratio in the repeat runs, not every such curve was filed as active; the % refers to the signal ratio). The method, boiled down: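 ER-beta-UAS-bla HEK293T cells in medium with 2% charcoal-stripped FBS were exposed to compounds for 16 h at 37C. Beta-lactamase reporter activity was read as fluorescence after 2 h with LiveBLAzer B/G FRET substrate at room temperature.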

Assay [11] shares this target. The assay can be described thus: qHTS assay to identify small molecule antagonists of the estrogen receptor beta (ER-beta) signaling pathway (AID 1259378; active = well fitted inhibition curve with a large enough effect in the signal ratio in the repeat runs, not every such curve was filed as active; the % refers to the signal ratio). A digest of the protocol:
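ER-beta-UAS-bla HEK293T (GripTite) cells in 2% charcoal-stripped FBS medium were preincubated 6 hr at 37C, dosed with compound, then stimulated with 1 nM E2 (final) for 16 hr; beta-lactamase reporter read by B/G FRET fluorescence after 2 hr substrate loading.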

Assay [12] in a line: qHTS assay to identify small molecule agonists of the androgen receptor (AR) signaling pathway in the presence of an antagonist - cell viability counter screen (AID 1259379).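 Also: MDA-kb2 human breast cancer cells carrying an MMTV luciferase reporter; series mostly up to about 92 µM; nearly all actives have a fitted effect of over 25% in size.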 A digest of the protocol: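 Counter screen for cell viability run in parallel with the AR agonist-mode luciferase assay. MDA-kb2 cells were co-treated with nilutamide (3.0uM final) and compounds, then incubated 16 hr at 37C, and CellTiter-Fluor fluorescence was measured.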

A short description of assay [13]: qHTS assay to identify small molecule agonists of the estrogen receptor beta (ER-beta) signaling pathway - cell viability counter screen (AID 1259380). Also: nearly all actives have a fitted effect of over 30% in size. A digest of the protocol:
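In this qHTS counter screen, HEK293T cells carrying an ER-beta/UAS beta-lactamase reporter, grown in 2% charcoal-stripped FBS, received compound for 16 hr; ATP-based CellTiter-Glo luminescence was then read after 30 min at room temperature.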

A short description of assay [14]: qHTS assay to identify small molecule antagonists of the estrogen receptor beta (ER-beta) signaling pathway - cell viability counter screen (AID 1259382). Also: series mostly up to about 92 µM; nearly all actives have a fitted effect of over 55% in size. A digest of the protocol:
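HEK293T ER-beta-UAS-bla, 2% charcoal-stripped FBS; compounds + 1nM E2 16 hr 37C; CellTiter-Glo luminescence, 30 min RT.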

Assay [15] in a line: qHTS assay to identify small molecule agonists or antagonists of the thyroid stimulating hormone receptor (TSHR) signaling pathway - wild type cell line counter screen (AID 1259384; calls by dose curve). A digest of the protocol:
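Wild-type HEK293 cells were plated 18 h at 37 C/5% CO2, pin-dosed with compound plus Ro20-1724 medium, held 30 min at room temperature, then given cAMP-d2 and anti-cAMP-cryptate; fluorescence was read after 1 h. Fifteen concentrations, triplicate.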

Assay [16] is described as follows: qHTS assay to identify small molecule antagonists of the androgen receptor (AR) signaling pathway using the MDA cell line in the presence of 0.5 nM R1881 - cell viability counter screen (AID 1259242). Also: nearly all actives have a fitted effect of over 45% in size. The method, boiled down: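 Human breast carcinoma MDA-kb2 cells, cultured without CO2, receive compounds alongside 0.5 nM (final) R1881 agonist. After 16 hr at 37C, viability is taken as live-cell protease signal.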

In assay [17] the target is Estrogen receptor (Homo sapiens) (UniProt P03372). The assay can be described thus: qHTS assay to identify small molecule antagonists of the estrogen receptor alpha (ER-alpha) signaling pathway using the BG1 cell line in the presence of 0.1 nM 17-beta-estradiol (AID 1259244). Also: nearly all actives have a fitted effect of over 50% in size. The method, boiled down:
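Seeding of stripped-serum-adapted VM7Luc4E2 cells, 24 h attachment, compound transfer, then 0.1 nM final 17beta-estradiol; after 22 h incubation, ONE-Glo reagent and luminescence reading.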

Assay [18] has the same target. The experiment in a line: qHTS assay to identify small molecule agonists of the estrogen receptor alpha (ER-alpha) signaling pathway in the presence of an antagonist (AID 1259383; calls by dose curve; also: top concentration of the series differs between compounds; nearly all actives have a fitted effect of over 15% in size). A digest of the protocol: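 ER-alpha agonism measured under antagonist challenge: 10.0nM ICI-182,780 (final) plus compound, 15 concentrations, 22hr, VM7Luc4E2 ERE-luciferase cells. Read by luminescence.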

Assay [19] addresses Androgen receptor (Homo sapiens) (UniProt P10275). The experiment in a line: qHTS assay to identify small molecule antagonists of the androgen receptor (AR) signaling pathway using the MDA cell line in the presence of 0.5 nM R1881 (AID 1259243). Also: nearly all actives have a fitted effect of over 50% in size. A digest of the protocol: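 Cells: MDA-kb2 (MMTV-luc). Stimulus: 0.5 nM R1881. Time: 16 hr, 37C, no CO2. Detection: ONE-Glo luminescence after 30 min at RT.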

The target is the same in assay [20]. The assay can be described thus: qHTS assay to identify small molecule agonists of the androgen receptor (AR) signaling pathway in the presence of an antagonist (AID 1259381; calls by dose curve; also: nearly all actives have a fitted effect of over 15% in size). The method, boiled down: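 AR antagonist background: nilutamide 3.0uM final. Cell line: MDA-kb2, MMTV-driven luciferase, responsive to both AR and GR. Exposure 16hr, 37C, no CO2; ONE-Glo luminescence.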

Chain of Estrogen receptor beta (Homo sapiens) (Q92731 whole entry, looked up): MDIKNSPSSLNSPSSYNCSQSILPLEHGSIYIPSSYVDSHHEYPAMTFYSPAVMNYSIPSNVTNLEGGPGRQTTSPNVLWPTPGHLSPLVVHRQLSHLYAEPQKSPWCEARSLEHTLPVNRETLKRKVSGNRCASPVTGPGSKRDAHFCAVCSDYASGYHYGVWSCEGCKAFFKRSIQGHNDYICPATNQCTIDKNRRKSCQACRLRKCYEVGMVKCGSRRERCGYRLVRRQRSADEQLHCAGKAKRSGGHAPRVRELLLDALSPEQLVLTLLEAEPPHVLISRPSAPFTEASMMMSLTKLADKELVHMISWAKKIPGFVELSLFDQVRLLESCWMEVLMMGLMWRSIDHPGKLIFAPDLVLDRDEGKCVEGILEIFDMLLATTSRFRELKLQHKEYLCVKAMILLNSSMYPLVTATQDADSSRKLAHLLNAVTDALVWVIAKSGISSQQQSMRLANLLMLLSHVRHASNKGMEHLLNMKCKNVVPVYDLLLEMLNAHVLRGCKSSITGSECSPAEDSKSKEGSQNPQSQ
Chain of Androgen receptor (Homo sapiens) (P10275 whole entry, looked up): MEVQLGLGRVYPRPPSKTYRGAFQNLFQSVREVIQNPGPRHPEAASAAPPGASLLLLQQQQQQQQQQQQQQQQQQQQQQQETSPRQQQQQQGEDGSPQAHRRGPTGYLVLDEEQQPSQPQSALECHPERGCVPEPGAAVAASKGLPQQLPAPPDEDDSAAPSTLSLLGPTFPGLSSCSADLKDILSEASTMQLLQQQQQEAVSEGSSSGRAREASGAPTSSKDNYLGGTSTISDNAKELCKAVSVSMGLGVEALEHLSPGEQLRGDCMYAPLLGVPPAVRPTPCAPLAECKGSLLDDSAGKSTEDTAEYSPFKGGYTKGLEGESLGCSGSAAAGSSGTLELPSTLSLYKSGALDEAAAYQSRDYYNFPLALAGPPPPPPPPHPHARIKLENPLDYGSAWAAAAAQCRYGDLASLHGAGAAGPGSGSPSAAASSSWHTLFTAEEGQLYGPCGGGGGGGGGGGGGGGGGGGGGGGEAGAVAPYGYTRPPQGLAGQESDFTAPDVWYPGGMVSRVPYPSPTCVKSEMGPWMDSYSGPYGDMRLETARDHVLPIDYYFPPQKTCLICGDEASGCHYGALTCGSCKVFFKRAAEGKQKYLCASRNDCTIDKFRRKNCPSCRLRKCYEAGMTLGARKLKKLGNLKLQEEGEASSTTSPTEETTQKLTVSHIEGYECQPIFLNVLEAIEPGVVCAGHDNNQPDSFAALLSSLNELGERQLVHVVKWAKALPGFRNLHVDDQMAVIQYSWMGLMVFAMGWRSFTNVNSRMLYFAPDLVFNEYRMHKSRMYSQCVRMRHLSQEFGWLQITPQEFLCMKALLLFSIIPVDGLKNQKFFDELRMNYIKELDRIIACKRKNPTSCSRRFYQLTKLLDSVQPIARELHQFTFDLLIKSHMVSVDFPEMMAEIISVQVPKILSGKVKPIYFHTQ
Chain of Estrogen receptor (Homo sapiens) (P03372 whole entry, looked up): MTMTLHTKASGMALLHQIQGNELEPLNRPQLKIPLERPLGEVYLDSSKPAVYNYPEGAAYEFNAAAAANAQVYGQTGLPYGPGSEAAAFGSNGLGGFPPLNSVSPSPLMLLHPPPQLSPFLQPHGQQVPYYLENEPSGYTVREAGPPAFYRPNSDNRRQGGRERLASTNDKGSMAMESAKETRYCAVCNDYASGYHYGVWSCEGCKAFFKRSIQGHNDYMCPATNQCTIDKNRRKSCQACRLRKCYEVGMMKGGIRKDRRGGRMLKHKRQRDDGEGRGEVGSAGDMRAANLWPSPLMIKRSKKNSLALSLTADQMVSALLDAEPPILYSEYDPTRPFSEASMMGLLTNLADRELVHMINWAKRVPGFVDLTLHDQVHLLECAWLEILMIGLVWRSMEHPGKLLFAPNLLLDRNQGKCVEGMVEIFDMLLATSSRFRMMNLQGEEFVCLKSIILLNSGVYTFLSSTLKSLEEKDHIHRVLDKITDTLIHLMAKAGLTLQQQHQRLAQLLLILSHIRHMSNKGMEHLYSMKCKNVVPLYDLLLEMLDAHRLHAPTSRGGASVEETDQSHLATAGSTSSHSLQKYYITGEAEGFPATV

In the case of `O=[N+]([O-])c1nccn1CO[C@@H](CO)[C@H](O)CO`, the Potency entry in assay [1], in [2], in assay [4], in assay [6], in [7] and in assay [8] was “inactive” in each case. The Potency entry in assay [9], in assay [11], in [12] and in [13] was “inactive” each time. Also, the outcome in [3], in [5], in assay [10], in assay [14] and in assay [15] was inactive.
Consider `Cc1nnc(SCC2=C(C(=O)O)N3C(=O)[C@@H](NC(=O)Cn4cnnn4)[C@H]3SC2)s1`, for which the Potency entry in assay [1], in [17], in [4], in assay [6], in [7] and in assay [8] was “inactive” in each case. The Potency result in assay [9], in assay [11], in assay [12], in assay [13] and in [18] was “inactive” each time. The result in assay [16], in [3], in assay [5], in assay [10] and in assay [15] was inactive.
As for `CCCCNC(=S)NCCCC`, the Potency result in [1], in assay [2], in [17], in assay [4], in [7] and in assay [9] was “inactive” in each case. The Potency entry in assay [12], in [13] and in assay [18] was “inactive” in each case. In addition, the result in [5], in assay [10] and in assay [15] was inactive.
For the compound `COC(=O)/C=C(/C)N`, the Potency entry in [1], in assay [19], in assay [17], in [4], in assay [6] and in assay [7] was “inactive” in each case. The Potency entry in assay [8], in assay [9], in assay [11], in assay [12], in assay [20] and in [18] was “inactive” each time. Moreover, the result in assay [16], in [5], in assay [10], in assay [14] and in assay [15] was inactive.
As to `CN(CCCN1c2ccccc2CCc2ccccc21)CC(=O)c1ccc(Cl)cc1`, the Potency entry in [1], in assay [2], in [17], in [4], in assay [6] and in assay [7] was “inactive” each time. The Potency result in assay [8], in assay [12] and in assay [18] was “inactive” in each case. In addition, the result in assay [5] and in assay [15] was inactive. Further, the Potency in assay [9] was 26.6 µM (active).
For the compound `O=C(O)[C@@H](O)[C@H](O)[C@H](O)[C@@H](O)C(=O)O`, the Potency entry in [1], in assay [2], in assay [4], in [6], in [7] and in assay [8] was “inactive” each time. For the same compound, the Potency result in assay [9], in [12] and in assay [13] was “inactive” throughout. Further, the compound was called inactive in assay [3], in assay [5], in [14] and in [15].
For `CC(C)S`, the Potency result in [1], in [2], in assay [17], in assay [4], in assay [6] and in assay [7] was “inactive” each time. The Potency entry in assay [8], in assay [9], in assay [12], in assay [13] and in assay [18] was “inactive” throughout. For the same compound, the compound was classed as inactive in assay [5], in assay [14] and in [15].
Regarding `OCCN(CCO)CCN(CCO)CCO`, the Potency result in assay [1], in [19], in assay [17], in [4], in assay [6] and in assay [7] was “inactive” each time. Further, the Potency entry in assay [8], in assay [9], in assay [11], in assay [12], in assay [13] and in assay [20] was “inactive” in each case. In addition, the Potency result in assay [18] was “inactive”. Further, the outcome in [16], in [5], in assay [10], in assay [14] and in assay [15] was inactive.
